# PLK1 PBD block – inhibitors of human PLK1 polo-box domain binding; P53350; Plk1 PBD binding of FITC phosphopeptide, fluorescence polarization; Potency, µM, for inactives: max response, negative = inhibition, actives largely listed as inhibitors; 360,000 tested, 2.8% active; note: series mostly up to about 57 µM; % is set by controls: 0 for no effect and ±100 for the full control effect; nearly all actives have a fitted effect of over 65% in size
# BAZ2B block – BAZ2B (human) inhibition; Potency, µM (top dose mostly 114 µM), for inactives: top-dose activity change, negative = inhibition, most hits filed as inhibitors; 360,000 tested, 4.4% active; AID 504333; AlphaScreen BAZ2B-H3K14Ac peptide displacement; note: % is set by controls: 0 for no effect and ±100 for the full control effect; nearly all actives have a fitted effect of over 60% in size
#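 Complex of BAZ2B and biotin-H3K14Ac (50 nM apiece) forms over 30 min at RT, then faces library compounds up to 110 uM for another 30 min; AlphaScreen beads added, 20 min dark incubation, luminescence read.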
# G9a block – inhibitors of human histone lysine methyltransferase G9a; Q96KQ7; G9a H3K9 monomethylation, AlphaScreen, 2 h; Potency, µM (series often up to 102 µM), for the others: at the top dose activity, negative = inhibition, actives largely listed as inhibitors; 350,000 tested, 8.8% active; AID 504332; note: % is set by controls: 0 for no effect and ±100 for the full control effect; nearly all actives have a fitted effect of over 75% in size
# Target sequence (Q96KQ7 913-1193 limits assumed): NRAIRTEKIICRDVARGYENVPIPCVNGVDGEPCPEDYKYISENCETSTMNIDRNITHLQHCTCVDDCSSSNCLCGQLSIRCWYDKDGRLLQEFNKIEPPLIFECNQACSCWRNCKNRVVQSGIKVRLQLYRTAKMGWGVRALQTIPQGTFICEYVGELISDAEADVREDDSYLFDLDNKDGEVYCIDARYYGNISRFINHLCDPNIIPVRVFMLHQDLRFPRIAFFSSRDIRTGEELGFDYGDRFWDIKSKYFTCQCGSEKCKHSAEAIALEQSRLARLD
#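 AlphaScreen read-out: biotin-H3K9 peptide (500 nM) methylation by 20 nM enzyme with 20 uM SAM, 2 h at room temperature after 15 min compound preincubation; anti-monomethyl H3K9 antibody plus donor/acceptor beads, 10 min dark.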
# Sfp PPTase inh – Sfp phosphopantetheinyl transferase inhibition; Biochemical Sfp PPTase activity, qHTS; Potency, µM, for the others: largest response in the series, negative = inhibition, hits mostly inhibitors; 310,000 tested, 3.5% active; AID 1490;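 note: the enzyme is Sfp with the accession as filed and its product quenches rhodamine fluorescence; 0% = enzyme reaction without inhibitor and -100% = no enzyme wells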
#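 Fluorescence-quenching assay: 15 nM Sfp-PPTase preincubated 15 min at room temperature with compound, then 5 uM rhodamine-CoA and 12.5 uM BHQ-2-labelled YbbR peptide added. Fluorescence (ex 525/em 598 nm) read at start and after 30 min; difference gives rate.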
# HP1b chromo inh – inhibitors of HP1-beta chromodomain binding to methylated histone tails; P83916; 390,000 tested, 0.56% active; Potency, µM (series often up to 114 µM), without a hit: top-dose activity change, negative = inhibition, most hits filed as inhibitors; AlphaScreen HP1-beta / biotin-H3K9me3 peptide binding; note: nearly all actives have a fitted effect of over 70% in size
# Target sequence (P83916 whole entry, looked up): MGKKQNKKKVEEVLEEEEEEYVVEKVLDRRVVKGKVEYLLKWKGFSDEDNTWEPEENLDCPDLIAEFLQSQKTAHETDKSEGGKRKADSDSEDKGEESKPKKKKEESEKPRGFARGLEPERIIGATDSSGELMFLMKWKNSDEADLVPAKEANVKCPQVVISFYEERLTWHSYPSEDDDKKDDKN
#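 Compound inhibition of the preformed complex between 50 nM HP1-beta and 50 nM biotinylated H3K9me3 peptide was read by AlphaScreen. Buffer was PBS pH 7.4 with 0.01% Tween-20. Incubations ran 30 min at room temperature, with 10 ug/mL donor/acceptor beads.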
# JMJD2A Tudor inh – JMJD2A Tudor domain (human) inhibition. O75164. AlphaScreen JMJD2A-Tudor / H3K4me3 peptide binding. Potency, µM (series often up to 114 µM), without a hit: at the highest dose activity change, negative = inhibition, actives largely listed as inhibitors. 390,000 tested, 4.4% active; note: % is set by controls: 0 for no effect and ±100 for the full control effect; nearly all actives have a fitted effect of over 50% in size
# Starred values were filed as active, the others as inactive; ? = inconclusive; . = no result shown; [ ] = remark or other dose. The list is not random: actives were taken first. Their share in the collection is about 12%. Calls come from the whole dose curve; as a rule, active = well fitted curve in the direction sought with a large enough effect; inconclusive = small, poorly fitted or top-dose-only effect, or another doubt; inactive = no such curve, though single readings can be large; an effect the other way counts as inactive or inconclusive. Potency is the fitted concentration of half-maximal effect.
SMILES,PLK1 PBD block,BAZ2B block,G9a block,Sfp PPTase inh,HP1b chromo inh,JMJD2A Tudor inh
O=c1oc(-c2ccc([N+](=O)[O-])cc2)nc2ccc(O)cc12,-19%,?,40µM*,-4%,-11%,?
Cc1ccc(Cl)cc1NC(=O)c1cc(CN2CCCC2)on1,.,-18%,10%[59 µM],.,24%,-15%
Cc1cc(C(=O)NCc2ccccc2)c2c(C)nn(-c3cccc(Cl)c3C)c2n1,.,23%[57.1 µM],1%[59 µM],.,66%,6%
O=C(CSc1nnc(NC2CCCCC2)s1)Nc1ccc(N2CCOCC2)cc1,0%,-35%,18%[59 µM],-12%,9%,-11%
COC(=O)c1ccc(CSc2nc3c([nH]c4ccccc43)c(=O)n2-c2cccc(Cl)c2)o1,.,1%,5%[59 µM],.,22%[57 µM],-12%
O=C(c1cnc(N2CCN(c3ncccn3)CC2)c2ccccc12)N1CCN(c2ncccn2)CC1,1%,-6%,27%[12.7 µM],0%,21%,-15%
Cc1ccc(NCCNc2ccc(C)cc2)cc1,1%,.,?,12%,-41%,22µM*
CC(C)NC(=O)N1CCC2(CC1)CCN(C(=O)c1cnccn1)CC2,.,.,-1%[12.7 µM],10%,.,.
COc1ccc(CNC(=O)CN(C(=O)c2csnn2)c2cccc(C(C)=O)c2)cc1,1%,-2%,-2%,13%,-9%,0%
O=C(NNc1ccccn1)C(c1ccccc1)c1ccccc1,-3%,-23%,2%,8%,9%,-14%
O=C1c2ccccc2[C@@H]2C[C@@H](O)[C@H](Nc3cccc(Cl)n3)CCN12,-1%,.,.,.,25%,-11%
C#CCOCCOCCOCCNc1nc(N2CCOCC2)nc(N2CCN(C(=O)[C@H](CCC(=O)O)n3cc([C@@H](N)CCCCN)nn3)CC2)n1,-4%,.,.,.,37%,-19%
COc1ccc(/C=C(\NC(=O)c2ccccc2)C(=O)NCc2ccco2)cc1OC,1%,-9%,14%,14%,7%,-13%
COc1ccc(S(=O)(=O)N2CCN(c3ccccc3)CC2)cc1-c1noc(C)n1,.,-5%,5%[59 µM],.,39%,-14%
CCOC(=O)C1CCN(C(=O)c2sc3nc(-c4ccccc4)cn3c2C)CC1,4%,-29%,?,1%,9%,-17%
CC(C)(C)c1ccc(C(=O)N2CCN(C(=O)c3cccs3)CC2)cc1,-6%,.,.,.,5%,-12%
CCOC(=O)C(N=Nc1nn[nH]n1)C(C)=O (stereo not given),-9%,.,.,.,.,.
CCOC(=O)c1ccc(NC(=O)CCc2c(C)nc3c(c(C)nn3C(C)(C)C)c2C)cc1,.,-1%,10%[59 µM],.,42%,-7%
O=C(C[n+]1ccccc1)N/N=C/c1cc(Br)cc(Br)c1O,1%,10µM*,-12%,3%,27%,22µM*
C/C(=N\NC(=O)c1ccccc1-n1cccc1)c1ccccn1,-6%,.,.,.,.,.
Cc1ccc(C2CC(C(F)F)n3ncc(C(=O)Nc4cnn(Cc5ccccc5C)c4)c3N2)cc1 (stereo not given),3%,8%,45µM*,11%,1%,-23%
COc1cccc(OC)c1OCC(C)CNCC1CCCO1 (stereo not given),-6%,?,?,-19%,71µM*,3.5µM*
O=C(Nc1nnc(SCC(=O)N2CCCCC2)s1)C1CCCCC1,-25%,-1%,4µM*,-13%,14%,-33%
COc1ccc(C(=O)N2CCN(Cc3ccc(OC)c(OC)c3)CC2)cc1,7%,?,?,-12%,?,3.2µM*
O=C(NC(=S)Nc1ccc(S(=O)(=O)Nc2ccccc2)cc1)C1CC1,-27%,-31%,14µM*,5%,-4%,-21%
SMILES,PLK1 PBD block,BAZ2B block,G9a block,Sfp PPTase inh,HP1b chromo inh,JMJD2A Tudor inh
COc1ccc(-c2cccc(NS(=O)(=O)c3cc(C)ccc3OC)c2)nn1,.,-6%,0%[59 µM],.,4%[57 µM],-18%
O=C(c1cc(Br)ccc1O)N(Cc1ccco1)Cc1cccs1,.,.,.,.,-3%[57 µM],-28%[57.1 µM]
c1ccc(-[n+]2nc(Nc3cccc4ccccc34)sc2-c2c3ccccc3cc3ccccc23)cc1,-7%,3.5µM*,26%[2.33 µM],.,?,2.5µM*
CCCc1ccc(S(=O)(=O)N2CCC(c3nnc(-c4cccc(C)c4)o3)CC2)cc1,.,-2%,8.9µM*,.,27%,-16%
Cc1csc(NC(=O)c2cc(-c3ccccc3)nc3ccccc23)n1,5%,-33%,71µM*,18%,-9%,-32%
COc1ccc([N+](=O)[O-])cc1NCC(=O)Nc1cccc(S(=O)(=O)N2CCCC2)c1,-2%,-19%,?,.,15%,-26%
C=C1CC[C@H](O)C/C1=C/C=C1\CCC[C@]2(C)[C@@H]([C@H](C)/C=C/[C@H](C)C(C)C)CC[C@@H]12,-22%,-26%,14µM*,.,4%,?
COc1cc(/C=C(\C#N)C(=O)Nc2cccc(C(=O)O)c2)ccc1OCc1ccc(Cl)cc1,-26%,45µM*,-48%,-3%,2%,?
Cc1ccc(-c2csc(/C(C#N)=C(\O)CN3CCN(C(=O)c4ccco4)CC3)n2)cc1,-24%,?,-47%[12.7 µM],15%,-17%,79µM*
CCCCCOc1ccc(CSc2n[nH]c(C)n2)cc1,30µM*,5%,.,-30%,-11%,?
COc1cc2c(cc1NC(=O)c1cncc(Br)c1)oc1ccccc12,27µM*,6%,-2%[12.7 µM],3%,-3%,-15%[11.4 µM]
NC1=NC(c2cn(-c3ccccc3)nc2-c2cccs2)n2c(nc3ccccc32)N1 (stereo not given),2%,0%,9%[2.33 µM],45µM*,5%,?
COc1ccc(CNC(=O)CNC(=O)CNS(=O)(=O)c2ccc(C)c(C)c2)cc1,-9%,6%,-4%,3%,13%,-15%
COc1ccc(C2C(C(=O)c3ccco3)=C(O)C(=O)N2CC2CCCO2)cc1 (stereo not given),-4%,-39%,?,18%,20%,-22%
O=C(O)c1ccc(S(=O)(=O)Nc2ccc(O)c(Sc3nc4ccccc4s3)c2)cc1,27µM*,?,.,-21%,3%,89µM*
COc1ccc(-c2cc(C(=O)N(C)CC(=O)Nc3cccc(F)c3)c3ccccc3n2)cc1,-7%,10%,?,.,0%,-27%
O=[N+]([O-])c1ccc(/C=N/NC(=S)Nc2ccccc2C(F)(F)F)o1,?,?,20µM*,-27%,?,-35%
Cc1ccc(-n2nc(C)c3c2OC(N)=C(C#N)C3c2ccncc2)cc1 (stereo not given),-4%,-11%,45µM*,3%,1%,?

# Source: PubChem BioAssay
